# BoNT-F LC inh: BoNT F light chain protease inhibition; Multiplex microsphere protease cleavage assay, flow cytometry; inhibition, % at 10 µM; 360,000 tested, 0.22% active; AID 588497; in the data active = inhibition above about 35%, passing the limit was not always enough; inconclusive = no clear call, values can overlap the other calls; note: plate controls were buffer without enzyme for full effect and enzyme alone for no effect
# Bead autofluor: counter-screen for toxin protease inhibitors: compound fluorescence. fluorescence intensity (concentration not given with the values). 360,000 tested, 3.1% active. compound autofluorescence counterscreen, microsphere flow cytometry; stronger effect = higher value; in the data active = fluorescence intensity above about 16000; inconclusive = no clear call, values can overlap the other calls
# BoNT-A LC inh2: blocks Botulinum neurotoxin A light chain protease; 360,000 tested, 0.17% active; inhibition, % at 10 µM; AID 588499; multiplex microsphere protease substrate cleavage, flow cytometry; note: plate controls were buffer without enzyme for full effect and enzyme alone for no effect
# Anthrax LF inh2: anthrax lethal factor protease inhibition; P15917; multiplex microsphere protease cleavage assay, LF; inhibition, % at 10 µM; 360,000 tested, 0.12% active; note: plate controls were buffer without enzyme for full effect and enzyme alone for no effect
# GDH-TPI counter: inhibits GDH-TPI coupling enzymes, artifact for Mtb FBA screen | GDH-TPI coupled enzyme counterscreen, NADH absorbance | inhibition, % at 4.8 µM | 360,000 tested, 1.2% active | AID 588335; in the data active = inhibition above about 30%;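 note: 0% = DMSO wells and 100% = wells lacking the enzyme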
# FBA Mtb inh: Mtb fructose-bisphosphate aldolase inhibition; P9WQA3; purified M. tuberculosis FBA, fluorescence read-out; inhibition, % at 1 µM; 360,000 tested, 2.3% active; AID 588726; in the data active = inhibition above about 27%;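 note: 0% = vehicle and 100% = reference inhibitor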
# Target sequence (P9WQA3 whole entry, looked up): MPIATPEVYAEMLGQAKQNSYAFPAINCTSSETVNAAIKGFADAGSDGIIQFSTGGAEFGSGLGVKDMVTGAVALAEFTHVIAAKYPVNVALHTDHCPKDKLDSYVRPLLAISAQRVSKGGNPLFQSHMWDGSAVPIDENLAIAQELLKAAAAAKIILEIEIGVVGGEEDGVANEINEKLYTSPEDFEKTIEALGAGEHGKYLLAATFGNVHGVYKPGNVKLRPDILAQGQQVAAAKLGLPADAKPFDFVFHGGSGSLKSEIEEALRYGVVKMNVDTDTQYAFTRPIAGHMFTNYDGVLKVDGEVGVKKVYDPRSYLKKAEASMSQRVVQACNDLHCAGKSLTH
# * = called active by the depositor; ? = inconclusive; + = active, no number. Rows were chosen to be rich in hits. Some 6.7% of all compounds tested hit in one or more screens of this group. Cut-off read from the data, not from the text of the source, unless noted: active = inhibition above about 30%; inconclusive = no clear call, values can overlap the other calls; inactive = below that.
SMILES,BoNT-F LC inh,Bead autofluor,BoNT-A LC inh2,Anthrax LF inh2,GDH-TPI counter,FBA Mtb inh
CCOC(=O)CCc1c(C)c2ccc3c(c2oc1=O)CN(CCCO)CO3,9,3836,-1,-5,14,+
C=C(C)c1cccc(C(C)(C)NC(=O)Nc2ccc(C)cn2)c1,0,2029,0,2,-1,0
Cc1ccccc1NS(=O)(=O)c1ccc(C(=O)N2CCN(c3ccccn3)CC2)cc1,-5,4908,-1,-1,-3,-3
COc1ccc(C(=O)N/N=C/c2ccc(OC)c(COc3ccccc3)c2)cc1,2,4246,1,1,37*,4
Cc1c(C(=O)N(Cc2ccc(N(C)C)cc2)CC2CCCO2)oc2ccccc12 (stereo not drawn),1,5632,0,-4,6,2
O=C(NN=Cc1ccc2c(c1)OCO2)c1ccccc1,-12,3255,-1,-1,38*,-1
Cc1cccn2c(=O)c3cc(C(=O)NC4CCCC4)n(C)c3nc12,-5,5971,1,3,5,21
Cc1ccc(N2CC(C(=O)N3CCC(C(=O)NCCCOC(C)C)CC3)CC2=O)cc1 (stereo not drawn),-4,5840,-2,4,-2,-1
CCOc1cccc(-c2nnc(SCC(=O)Nc3cccc(OC)c3)n2N)c1,2,21734*,1,-3,10,3
CCC(=NCc1ccco1)c1c(O)n(-c2ccc(Cl)cc2)c(=O)[nH]c1=O,?,3364,-6,5,16,-4
CC(C)Cc1cc(C(=O)O)c2ccccc2n1,-12,18252*,-9,-3,5,0
CC(C)c1ccccc1NC(=O)c1cnccn1,-5,25411*,?,-2,4,-1
CC(Oc1ccc2c(-c3ccccc3)cc(=O)oc2c1)C(=O)NCC1CCC(C(=O)O)CC1 (stereo not drawn),0,5540,0,-3,21,-1
CCC(C)COC(=O)C(C#N)c1nc2ccccc2nc1N1CCCCC1 (stereo not drawn),6,21493*,?,15,7,2
CCOC(=O)c1c(NC(=O)c2cc(-c3cccc(O)c3)on2)sc(C(C)=O)c1C,-6,5808,0,-8,4,0
C=CCN(c1ccc(C(=O)Nc2ccc(C)cc2)cc1)S(C)(=O)=O,-6,3580,-1,-5,2,2
Cc1cc(NCCC(C)C)n2nc(C)c(-c3ccccc3)c2n1,-6,24144*,-2,-3,18,8
NNC(=O)c1[nH]c2ccc([N+](=O)[O-])cc2c1-c1ccccc1,0,3524,2,-1,7,-2
COc1cc2c(ccc3cc(OC)c(OC)c(O)c32)cc1O,-8,5659,-1,0,-1,6
Cc1cc2nc(/C=C/c3cccnc3)[nH]c2cc1C,?,3767,9,-12,45*,+
CCn1c(SCC(=O)NC2CCCCC2)nnc1-c1cccs1,3,20887*,4,-17,6,5
O=c1ncn(-c2ccc(F)cc2)c2ncccc12,-2,20412*,?,-3,3,0
C=CCn1c(SCc2ccccc2C#N)nnc1-c1ccccc1O,6,21434*,2,0,-6,4
C=CCCC(=O)N1CCC(n2nccc2NC(=O)c2ccccc2C)CC1,2,5305,-2,0,-1,0
C=CCn1cc(C(=O)OC)c(=O)c2cc(S(=O)(=O)N(CC)CC)ccc21,0,10478,-1,1,7,-1
SMILES,BoNT-F LC inh,Bead autofluor,BoNT-A LC inh2,Anthrax LF inh2,GDH-TPI counter,FBA Mtb inh
CCn1c(COc2cccc(OC)c2)nnc1SCC(=O)Nc1cc(OC)ccc1OC,-4,23149*,-2,-10,1,-6
Cc1oc2ccc(O)cc2c1C(=O)OC(C)C,4,8781,0,2,0,0
CCN(CC)CCN(C(=O)c1cc2c(ccc3ccccc32)oc1=O)c1nc2cc3c(cc2s1)OCCO3,0,4486,2,-1,11,+
c1ccc(-c2nc3c4ccccc4ccn3c2CN2CCOCC2)cc1,1,3110,0,4,3,6
CCOC(=O)CN1C(=O)C(CC)Oc2ccc(Cl)cc21 (stereo not drawn),-5,21455*,-4,-1,-13,-6
C=CCN=C(NC#N)SCCc1ccccc1,-5,20089*,-3,-7,15,0
CC1CCN(S(=O)(=O)c2nnc(NC(=O)COc3ccccc3)s2)CC1,4,5194,2,0,4,-1
O=C(CCc1nc2ccccc2c(=O)[nH]1)N1CCN(S(=O)(=O)c2ccccc2Br)CC1,-2,5709,-2,1,-2,0
O=[N+]([O-])c1ccc(N2CCOCC2)cc1NCc1ccccc1,-1,2776,0,-5,13,-7
CC(C)OC(=O)c1cccnc1SCc1cc(=O)n2ccccc2n1,-5,24425*,-2,0,20,3
COc1ccccc1NC(=O)N1c2ccccc2NC(=O)CC1C (stereo not drawn),0,5804,-1,-5,15,1
Cc1cc2cc(CNC(=O)C3CC3)ccc2n1C,6,13924,18,27,14,1
CCOc1cc2c3c(c1)C1(Nc4ccccc4S1)C(=O)N3C(C)(C)CC2C (stereo not drawn),-3,23624*,?,-2,-5,1
Cc1cc(NS(=O)(=O)c2ccc(NC(=O)c3ccc([N+](=O)[O-])s3)cc2)nc(C)n1,-8,5369,0,-3,31*,-1
CCCn1c(SC(C)C(=O)O)nc2ccccc21 (stereo not drawn),4,21928*,2,-2,-1,-1
CNS(=O)(=O)c1cccc(C(=O)OCC(=O)Nc2nc(OC)cc(OC)n2)c1,5,8512,-2,0,-4,1
CCOc1ccc(C(C)=O)cc1COC(=O)c1cc([N+](=O)[O-])ccc1N1CCOCC1,5,5789,1,1,17,0
CCN(CC)C(=O)COc1ccc(S(=O)(=O)N2CCOCC2)cc1,3,16440*,0,0,-1,1
COc1ccc(C2C(C(=O)c3cccs3)=C(O)C(=O)N2c2nncs2)cc1 (stereo not drawn),1,22479*,?,-10,7,-2
O=C(COc1ccc2c3c(c(=O)oc2c1)CCC3)NCCN1CCOCC1,5,5904,1,-3,3,10
CCOc1cc(CNCc2ccccn2)cc(Cl)c1OC,-8,3282,-2,-3,1,3
CC(Cc1ccccc1)[n+]1cc(/N=C(\N)[O-])on1 (stereo not drawn),-4,2534,0,-1,10,0
